# PubChem BioAssay (NCI)
# About 79,000 compounds went through this panel and 15% of them were active in at least one assay; those are over-represented in the sample as a whole. Values without a mark were called inactive. The source made the active and inactive calls. No stated cut-off is given here; in the data, active means growth inhibition above about 70%; inactive means the rest.
# Tests used:
# [1] = NCI Yeast Anticancer Drug Screen. Data for the rad50 strain (AID 155);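 further: 0% = growth of vehicle-only cultures of the same strain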; conditions: S. cerevisiae rad50 strain growth inhibition; at 50.0 µM; stronger effect = higher value
# Procedure, shortened: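 Yeast carrying a defined DNA repair defect were exposed to test compounds, and growth was compared with vehicle-treated controls to give percent inhibition.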
# [2] = NCI Yeast Anticancer Drug Screen. Data for the mec2-1 strain (AID 157); conditions: S. cerevisiae mec2-1 strain, at 50.0 µM, stronger effect = higher value
# Procedure, shortened: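 Mutant yeast (mec2-1) grown with compound; growth inhibition relative to vehicle control reported.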
# [3] = NCI Yeast Anticancer Drug Screen. Data for the sgs1 mgt1 strain (AID 161);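 further: 0% = growth of cultures given vehicle only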; conditions: S. cerevisiae sgs1 mgt1 strain, at 50.0 µM, stronger effect = higher value
# Procedure, shortened: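 Yeast cells carrying a defined DNA-repair defect were exposed to test compounds. Growth inhibition was measured relative to vehicle-treated controls.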
# [4] = NCI Yeast Anticancer Drug Screen. Data for the cln2 rad14 strain (AID 165);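 further: 0% = growth equal to vehicle treated cultures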; conditions: S. cerevisiae cln2 rad14 strain, at 50.0 µM, stronger effect = higher value
# Procedure, shortened: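 Readout is yeast growth inhibition versus vehicle-treated controls, using a strain with cln2 and rad14 alterations exposed to compound.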
# [5] = NCI Yeast Anticancer Drug Screen. Data for the bub3 strain (AID 167); conditions: S. cerevisiae bub3 mutant strain, at 50.0 µM, stronger effect = higher value
# Procedure, shortened: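 Compounds were applied to a genetically altered yeast strain carrying a cell-cycle control defect. Growth inhibition was scored against vehicle-treated controls.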
# [6] = NCI Yeast Anticancer Drug Screen. Data for the mlh1 rad18 strain (AID 175); conditions: S. cerevisiae mlh1 rad18 strain growth inhibition; at 50.0 µM; stronger effect = higher value
# Procedure, shortened: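 Genetically defined yeast (DNA repair-deficient) exposed to compounds; growth inhibition determined relative to vehicle.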
SMILES,growth inhibition [1],growth inhibition [2],growth inhibition [3],growth inhibition [4],growth inhibition [5],growth inhibition [6]
CC1=Nn2c(nnc2-c2ccc(Cl)cc2)NC(C)(C)C1,25.2%,5.55%,7.65%,7.95%,39.1%,26.3%
Cc1nc(-c2cc([N+](=O)[O-])cc([N+](=O)[O-])c2)oc1-c1ccccc1,-15.2%,-1.95%,-7.35%,13%,-3.25%,-3.4%
Cc1cc(C)n2ncc(Br)c2n1,26.2%,13.1%,14.2%,-35%,12.9%,8.15%
Cc1ccc([N+](=O)[O-])cc1NC(=O)C(=O)Cc1cc(=O)oc2cc(O)ccc12,-4.85%,-22.9%,-28.3%,23.9%,-16.1%,-6.25%
CCOC(=O)N1CCC2C(=C(C)C(C)C3=C2C(=O)c2ccccc2C3=O)C1 (stereo unspecified),-11.5%,-3.5%,-8.9%,16.9%,62.4%,7.1%
CC(=O)N[C@]1(C)CCC2C[C@H]1C(C)=NC2(C)C,-5.55%,4.05%,-2.5%,12.2%,1.3%,-14.4%
CC(NC(CC12CC3CC(CC(C3)C1)C2)C(N)=O)c1ccccc1 (stereo unspecified),-17.8%,-20.8%,-2.3%,14.1%,15.3%,-18.4%
c1ccc(-c2cc3cc4c(cc3[nH]2)Oc2ccccc2O4)cc1,5.45%,14.4%,18.4%,10.8%,5.2%,3.1%
OCc1ccc2ccc3ccc(CO)nc3c2n1,14.4%,15.4%,5.6%,-25.4%,15.4%,13.9%
NC(=O)/C(N=Nc1ccccc1)=N\Nc1ccccc1,94.2% (active),94.8% (active),94.8% (active),73.2% (active),95.5% (active),94.8% (active)
Cc1cc([N+](C)(C)C)c(C(C)C)cc1O,-0.45%,5.7%,6.25%,9.55%,11%,0.25%
CCOC(=O)NN(C(=O)OCC)C(=C(c1ccccc1)N1CCOCC1)N(NC(=O)OCC)C(=O)OCC,6.3%,5.6%,-2.7%,31.1%,-2.25%,10.8%
CCOC(=O)/C=C/C(=O)NN,11.4%,-6.35%,2.6%,-26%,0.4%,5.6%
COc1cc(CN=c2nc(N(C)C)ss2)cc(OC)c1OC,-27.8%,-11.2%,9.15%,-3.35%,-11.6%,-4.35%
COc1cc(CNc2cnc3cc(N)ccc3n2)cc(OC)c1OC,-32.5%,-26.8%,-66.3%,-18%,-21.7%,-30.6%
OC(c1cc2ccccc2c2ccccc12)C1CCCCN1 (stereo unspecified),21.9%,16.9%,43.8%,13.2%,20%,36.2%
COc1ccc(NC(=O)ON(C)C)cc1,4.45%,-26.6%,5.15%,-63.1%,3.75%,-5.75%
O=C1Nc2ccc(Br)cc2C1(O)Cc1cccc([N+](=O)[O-])c1 (stereo unspecified),7.35%,12.2%,13.5%,3.55%,-12.9%,11.8%
COc1cc(C2C3=C(COC3=O)OC(C)(C)Oc3cc4c(cc32)OCO4)cc(OC)c1OC (stereo unspecified),4.95%,-11.8%,14.8%,52.9%,-8.8%,22%
CCC(C)(O)C#CC#CC(C)(O)CC (stereo unspecified),17.2%,-22.2%,22.1%,16.6%,-5.35%,22.1%
[N-]=[N+]=Nc1ccccc1C(=O)NCCNC(=O)c1ccccc1N=[N+]=[N-],-7.4%,-31.9%,2.25%,6.85%,2.6%,6.75%

SMILES,growth inhibition [1],growth inhibition [2],growth inhibition [3],growth inhibition [4],growth inhibition [5],growth inhibition [6]
O=c1cc(NCc2cccc([N+](=O)[O-])c2)[nH]c(=O)[nH]1,0.1%,8.2%,5.05%,-12.6%,-5.5%,6.6%
NCC(N)C(O)C(O)C(O)CO (stereo unspecified),5.65%,-2.25%,-2.85%,-43.1%,-16.4%,2.7%
C=CCN1C(=O)/C(=C/c2ccc(OCC(=O)O)cc2)SC1=S,5.7%,-11.2%,0.05%,-46.6%,-1%,-13.8%
COc1cc2oc(=O)ccc2cc1CC=C(C)C,-16.1%,-26.2%,-4.1%,-6.35%,2.95%,-21.8%
CNC(=O)NC(c1ccc2c(c1)OCO2)c1cc2c(cc1O)OCO2 (stereo unspecified),10.8%,-2.7%,13.9%,14.2%,19.2%,24.6%
Cn1cnc([N+](=O)[O-])c1Cl,43.4%,-3.6%,-2.2%,-7.55%,19.2%,-1.1%
O=S(=O)(O)c1ccc(OCCCCCCCCCCOc2ccc(S(=O)(=O)O)cc2)cc1,-14.6%,9.15%,-9.6%,0.7%,-5.35%,-8.1%
O=C(O)c1cc2ccccc2o1,11.6%,0.95%,16.9%,20.6%,-2.6%,30%
CCOC(=O)CS,11.2%,-6.5%,-15.6%,5.7%,20.6%,22.6%
C(/C=C/c1ccccc1)=C1SCCCS1,0.55%,-7.6%,-4.7%,-18.9%,-2.15%,-4.6%
CC(=O)OC1(C)N=NC2(CCCCC2)O1 (stereo unspecified),3.45%,-22.4%,-37.1%,7.5%,-12.1%,-12.3%
COS(=O)(=O)C=C(c1ccccc1)c1ccccc1,12.8%,-27.1%,15.7%,-24.5%,6.4%,-1.95%
c1ccc(-c2cnc(C3CCCCC3)o2)cc1,28%,-14.1%,14.8%,10.2%,17.1%,5.55%
C/C(=N\N=C(/C)c1cccc2ccccc12)c1cccc2ccccc12,-8.9%,-0.65%,4.7%,-15.9%,-17.7%,-36.2%
CCCC(=O)c1ccc(=O)n(C)c1,18.2%,9.8%,-4.4%,-2.1%,14.4%,17.9%
COC(=O)C1CC=CCC1 (stereo unspecified),23.1%,-8.05%,6.85%,14.2%,1.15%,32.4%
O=C(NCCCCCCNC(=O)Nc1cccc(C(F)(F)F)c1)Nc1cccc(C(F)(F)F)c1,-9.65%,-13.7%,-4.05%,-19.1%,2.4%,8.8%
O=C1OC(=O)c2c1cccc2[N+](=O)[O-],-7.55%,0%,-2.6%,-14.4%,-5.2%,2.7%
CCCCCCCCCCCCCC/C(C(=O)OC)=C(/O)C(=O)OCC,-40.4%,-30.4%,-27.6%,-17.2%,-57.8%,-19.9%
O=[N+]([O-])c1ccc(NC2C(O)OC(CO)C(O)C2O)c([N+](=O)[O-])c1 (stereo unspecified),5.1%,-3.2%,5.55%,-7.15%,5.8%,-0.95%
